Results filed as inconclusive are left out. Activity calls are given as the source filed them. Calls come from the whole dose curve; as a rule, active = well fitted cell-killing curve with a large enough effect; inconclusive = small, poorly fitted or top-dose-only effect, or effect the other way; inactive = no such curve, though single readings can be large or run the other way.
Potency is the fitted concentration of half-maximal effect.

The experiment is described as follows: Viability qHTS for spleen associated tyrosine kinase inhibitor (SYKi) naive MV4-11 cells (AID 1963823). Note: nearly all actives have a fitted effect of over 40% in size. Conditions: MV4-11 AML viability, CellTiter-Glo luminescence, 72 h; series mostly up to 45 µM; viability (% of control): at the top concentration. The gist of the method:
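Cells: MV4-11, SYK inhibitor naive, 500 per well. Treatment: library compounds, 72 hr, 37 C, 5% CO2. Read-out: CellTiter-Glo luminescence after 10 min RT.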
As for `CCC(=O)O[C@H]1[C@H](O[C@@H]2[C@@H](C)[C@H](O[C@H]3C[C@@](C)(OC)[C@@H](O)[C@H](C)O3)[C@@H](C)C(=O)O[C@H](CC)[C@@](C)(O)[C@H](O)[C@@H](C)C(=O)[C@H](C)C[C@@]2(C)O)O[C@H](C)C[C@@H]1N(C)C`, the “viability (% of control)” value is 81.9% (inactive). Take `CC(=O)OCC(=O)[C@@]1(O)CC[C@H]2[C@@H]3CCC4=CC(=O)CC[C@]4(C)[C@H]3C(=O)C[C@@]21C`: the “viability (% of control)” value is 122% (inactive). Same read-out and setting: with `O=c1[nH]c2ccccc2c(=O)n1CCCl` the figure was 86% (inactive). On to `C[C@H](NC(=O)c1c(N)nn2cccnc12)c1cc2cccc(C#Cc3cnn(C)c3)c2c(=O)n1-c1ccccc1`, for which the Potency is 7.23 µM (active).

For `O=C1NC(=O)C(c2c[nH]c3ccccc23)=C1c1c[nH]c2ccccc12`, the Potency is 1.86 µM (active). The same measure, in the same setting: the figure for `CNC(=O)[C@H](Cc1c[nH]c2ccccc12)NC(=O)[C@@H](CC(=O)NO)CC(C)C` is 9.34 µM (active); for `Nc1nc(F)nc2c1ncn2C1OC(COP(=O)(O)O)C(O)C1O` (centres undefined) it is 10.5 µM (active). In the case of `COc1cc(C(=O)N2CCCCCCC2)cc(OC)c1OC`, the “viability (% of control)” value was 56.8% (inactive).

Consider `O=C(O)[C@@H]1[C@H]2C[C@H]3c4[nH]c5ccccc5c4CCN3C[C@@H]2CC[C@@H]1O`, for which the Potency is 2.66 µM (active).

As to `O=C(O)C(S)C(S)C(=O)O` (centres undefined), the “viability (% of control)” value is 85.6% (inactive).

As to `COc1ccccc1OCC(O)CO` (centres undefined), the “viability (% of control)” value was 91% (inactive). `CN(C)Cc1ccc(S(=O)(=O)n2ccc(/C=C/C(=O)NO)c2)cc1`: the Potency was 3.32 µM (active). For the compound `CNC1(C)C2CCC(C2)C1(C)C` (centres undefined), the “viability (% of control)” value was 80.8% (inactive). With `CC(C)n1c(/C=C/[C@H](O)C[C@H](O)CC(=O)O)c(-c2ccc(F)cc2)c2ccccc21`, the Potency was 2.63 µM (active).

For the origin of these results see PubChem BioAssay (NCATS).
